Data from PubChem BioAssay AID489025 (Southern Research Specialized Biocontainment Screening …, 2010).
Hit rate of the full screen: of about 2,300 compounds, about 790 (34%) were called active. The rule behind the calls is not given here. The list shows a part of the results. Results with a measured potency or affinity are listed apart.

Experiment: THP-1 cell cytotoxicity, dose response, cytotoxicity control for non-replicating M. tuberculosis project (AID 489025)
Conditions: THP-1 cell viability; series mostly up to 40 µM

| SMILES | outcome |
| --- | --- |
| COc1ccc(C2=NC(=O)/C(=C\c3cc(OC)c(OC)c(OC)c3)O2)cc1 | inactive |
| CSc1nnc(Cc2ccc3c(c2)OCO3)o1 | inactive |
| Oc1ccccc1-c1nnc(COc2ccccc2)o1 | inactive |
| Cc1ccc(-c2nnc(-c3ccccc3)o2)cc1 | inactive |
| Cc1cc(C)cc(NC(=O)CCc2ccc(C)o2)c1 | inactive |
| Cn1c(=O)c(Oc2ccc(F)cc2)c(O)c2ccccc21 | inactive |
| Nc1nnc(SCCCC(=O)c2ccc(Br)cc2)s1 | inactive |
| CC(C)(C)c1cc(CN2CCC(O)CC2)cc(C(C)(C)C)c1O | inactive |
| Cc1cc(C(=O)NNc2cc(Cl)ccc2Cl)no1 | inactive |
| Cc1ccc(SCCC(=O)OCC(=O)NCC2CCCCC2)cc1 | inactive |
| Cc1ccccc1OCCC(=O)OCC(=O)NNC(=O)c1cccs1 | inactive |
| O=C(NNc1ccc([N+](=O)[O-])cc1)C1CC1c1ccccc1 (stereo not given) | inactive |
| O=C(N/N=C/c1cccc2nccnc12)c1ccncc1 | inactive |
| COc1cc(/C=N/NC(=O)c2ccncc2)ccc1OC(=O)c1cccc(F)c1 | inactive |
| Cc1ccc(NC(=O)C2CC2c2ccccc2)cc1 (stereo not given) | inactive |
| O=C(COC(=O)c1ccc(Br)o1)NC1CCCCC1 | inactive |
| O=C(N/N=C/C=C/c1cccc([N+](=O)[O-])c1)c1ccncc1 | inactive |
| Cc1ccc(CSCCNC(=O)c2cccc([N+](=O)[O-])c2)cc1 | inactive |
| COc1cccc(OCCNC(=O)c2cc([N+](=O)[O-])cc([N+](=O)[O-])c2)c1 | inactive |
| CC(/C=C/c1cccc([N+](=O)[O-])c1)=N\NC(=O)c1ccncc1 | inactive |

| SMILES | outcome |
| --- | --- |
| O=C(N/N=C/c1ccccn1)c1cccc([N+](=O)[O-])c1 | inactive |
| FC(F)(F)c1ccc(-c2nnc(-c3cccnc3)o2)cc1 | inactive |
| CC1CCCN(CCSc2ccc(Cl)cc2)C1 (stereo not given) | inactive |
| CCC(C)(C)c1ccc(OCC(=O)Nc2ccncc2)cc1 | inactive |
| COc1ccc(-n2c3c(cc(C(=O)NNc4ccccc4)c2=O)C(=O)CC(C)(C)C3)cc1 | inactive |
| Cc1cccc(NC(=O)COC(=O)CCc2c[nH]c3ccccc23)c1 | inactive |
| Cc1ccc(C(C)C)c(OCC(=O)OCc2c(C)noc2C)c1 | inactive |
| CCOC(=O)COc1ccc(C(=O)Nc2cccc(Cl)c2C)cc1 | inactive |
| CCOC(=O)Cc1nc2cc(Cl)ccc2o1 | inactive |
| O=C1c2ccccc2CC1Sc1nnc(-c2ccncc2)o1 (stereo not given) | inactive |
| c1ccc(-c2nnc(SCc3nnc(-c4cccs4)o3)o2)cc1 | inactive |
| CCCCCCOc1ccc(N2C(=O)CC(N3CCN(C(=O)c4ccco4)CC3)C2=O)cc1 (stereo not given) | inactive |
| CC(C)(C)c1ccc2c(c1)OC(C(=O)N/N=C\c1ccccn1)CO2 (stereo not given) | inactive |
| CC(/C=C/c1ccc2c(c1)OCO2)=N/NC(=O)C1COc2ccccc2O1 (stereo not given) | inactive |
| Cc1ccccc1NC(=O)C1COc2ccccc2O1 (stereo not given) | inactive |
| CC(C)NC(=O)C1COc2ccccc2O1 (stereo not given) | inactive |
| O=C(Nc1cccc([N+](=O)[O-])c1)C1COc2ccccc2O1 (stereo not given) | inactive |
| O=C(Nc1cccc(Cl)c1)C1COc2ccccc2O1 (stereo not given) | inactive |
| COc1ccc(NC(=O)C2COc3ccccc3O2)cc1 (stereo not given) | inactive |
| O=C(Nc1ccc([N+](=O)[O-])cc1)C1COc2ccccc2O1 (stereo not given) | inactive |

| SMILES | outcome |
| --- | --- |
| CN1CCC(O)(c2ccccc2)C(C(=O)c2ccccc2)C1 (stereo not given) | inactive |
| COc1cccc(NC(=O)COC(=O)Cc2ccc(Br)cc2)c1 | inactive |
| COc1ccc(OCCC(=O)OCC(=O)Nc2ccc(Br)cc2)cc1 | inactive |
| Cn1ccsc1=NC(=O)c1ccccc1F | inactive |
| Cc1ccccc1C(=O)NNc1ccc([N+](=O)[O-])cc1 | inactive |
| CC(C)(C)Sc1ccc2nc3c(n2c1)CCCC3 | inactive |
| COc1ccc(N=Cc2nc(-c3ccccc3)oc2OC(C)=O)cc1 | inactive |
| CCCOc1ccc(N2C(=O)CC(N3CCCC(C(=O)N4CCCC4)C3)C2=O)cc1 (stereo not given) | inactive |
| Cc1ccc(C2=NN(C)c3nc4ccccc4n3C2)cc1 | inactive |
| COc1cccc(C(=O)OCC(=O)c2ccc(Br)s2)c1OC | inactive |
| O=C(COC(=O)c1ccccc1)NC12CC3CC(CC(C3)C1)C2 | inactive |
| C=CCN1C(=O)C2(NNc3ccccc3O2)c2ccccc21 (stereo not given) | inactive |
| O=C(NCCC1=CCCCC1)c1coc(=O)c(Br)c1 | inactive |
| COc1ccc(C2=Nc3ccccc3OC2)cc1 | inactive |
| Cc1ccc(N2C(=O)CC(Sc3nccc(C)n3)C2=O)cc1 (stereo not given) | inactive |
| COC(=O)c1ccc(Cn2cc(C(F)(F)F)cc([N+](=O)[O-])c2=O)cc1 | inactive |
| COc1ccc(C(=O)OCn2nnc3ccccc3c2=O)cc1[N+](=O)[O-] | inactive |
| Cc1cccc(C)c1NC(=O)COC(=O)CCc1c[nH]c2ccccc12 | inactive |
| C=C[C@]1(C)C=C2CCC3[C@](C)(CCC[C@@]3(C)C(=O)O)C2CC1 (stereo not given in full) | inactive |
| Oc1c(Br)cc(Br)cc1/C=N/c1nccs1 | inactive |
